{"source": "PubChem BioAssay (NCATS)", "note": "The source made the active and inactive calls. Calls follow the shape of the dose curve; as a rule, active = well fitted activation curve with a large enough effect; inconclusive = small, poorly fitted or top-dose-only effect; inactive = flat fitted curve, though single readings scatter."}
{"experiment": "Cellular Toxicity (caspase-3) N2a (AID 665);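 also: compound exposure lasted 16 h at 37 °C before readout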", "details": "N2a cells, luminescence, normalized: DMSO 0%, 10 µM staurosporine 100%; series mostly up to 92.2 µM", "source_text": "NIH Chemical Genomics Center [NCGC]\nNIH Molecular Libraries Screening Centers Network [MLSCN]\nNational Institutes of Environmental Health Sciences [NIEHS]\nNational Toxicology Program [NTP]\nWe have developed a 1536-well cell-based assay for quantitative high throughput screening (qHTS) against a number of cell lines to determine in vitro caspase 3/7 activity of small molecules. This particular assay uses the N2a cell line which is derived from mouse neuroblastoma.\nNCGC Assay Protocol Summary:\nThe Caspase-Glo 3/7 assay (Promega) is a homogeneous method to measure caspase-3 and caspase-7 activities in cultured cells. The quantitation of caspase 3/7 activity is based on the cleavage of a peptide-aminoluciferin substrate. After caspase cleaves the substrate the free aminoluciferin is liberated and serves as the substrate of luciferase, which generates the light. The luminescent signal is proportional to the amount of caspase 3/7 activity present.\nUsing the Caspase-Glo 3/7 assay, the amount of caspase 3/7 activity was measured in the N2a cells with complete culture medium following compound treatment for 16 hours. The assay was performed in opaque white 1536-well plates. In the screen, staurosporine and doxorubicin were used as positive controls. Library compounds were measured for their ability to cause the activation of caspase 3/7 in the cell line, as reflected by an increase in luminescence signal, in a concentration-dependent manner. Data were normalized to the controls for basal activity (DMSO only) and 100% stimulation (10 uM staurosporine). AC50 values were determined from concentration-response data modeled with the standard Hill equation.\nqHTS protocol for caspase 3/7 assay in mouse N2a cell line\n[Step] [Parameter] [Value] [Description]\n1. Reagent; 5 uL; 1500 mouse N2a cells/well\n2. Time; 5 hr; 37 °C incubation\n4. Controls; 23 nL; doxorubicin 7 pM to 100 uM & staurosporine 1.4 pM to 20 uM\n5. Time; 16 hr; 37 °C incubation\n6. Reagent; 5 uL; Caspase-Glo 3/7 reagent\n7. Time; 1 hr; Room Temperature\n8. Detection; Luminescence; Viewlux plate reader\nKeywords: caspase 3/7, apoptosis, mouse N2a cell line, luminescence, NTPHTS, NTPHTS_NCGC, NIEHS, EPA, DSSTox, MLSMR, MLSCN, NIH Roadmap, qHTS, NCGC"}
{"smiles": "S=c1[nH]c2ccccc2[nH]1", "outcome": "inactive"}
{"smiles": "CCSC(=O)N1CCCCCC1", "outcome": "inactive"}
{"smiles": "CN(C)c1ccccc1", "outcome": "inactive"}
{"smiles": "COC(=O)c1ccccc1N", "outcome": "inactive"}
{"smiles": "CCCCC(=O)Cl", "outcome": "inactive"}
{"smiles": "ClCc1ccccc1", "outcome": "inactive"}
{"smiles": "C=CCO", "outcome": "inactive"}
{"smiles": "CN(C)C(=O)Nc1cccc(C(F)(F)F)c1", "outcome": "inactive"}
{"smiles": "O=[N+]([O-])c1ccc(Cl)cc1", "outcome": "inactive"}
{"smiles": "ClC(Cl)(Cl)C(Cl)(Cl)Cl", "outcome": "inactive"}
{"smiles": "Oc1cccc(Cl)c1", "outcome": "inactive"}
{"smiles": "C1CC2OC2CC1C1CO1", "note": "(stereo not given)", "outcome": "inactive"}
{"smiles": "OCCOCCO", "outcome": "inactive"}
{"smiles": "CC(C)[C@]12CC(=O)[C@H](C)[C@H]1C2", "outcome": "inactive"}
{"smiles": "CC(C)C#N", "outcome": "inactive"}
{"smiles": "CC(C)(C)c1ccccc1O", "outcome": "inactive"}
{"smiles": "Oc1ccc(Cl)c(Cl)c1", "outcome": "inactive"}
{"smiles": "C=CC(=O)OCCN(C)C", "outcome": "inactive"}
{"smiles": "Brc1ccc(Oc2ccc(Br)cc2Br)c(Br)c1", "outcome": "inactive"}
{"smiles": "N#CC(Br)Br", "outcome": "inactive"}
{"smiles": "CSSC", "outcome": "inactive"}
{"smiles": "Oc1ccc(Cl)c(Cl)c1Cl", "outcome": "inactive"}
{"smiles": "ClCCBr", "outcome": "inactive"}
{"smiles": "Nc1ccc(Cc2ccc(N)cc2)cc1", "outcome": "inactive"}
{"smiles": "O=[N+]([O-])c1ccc(Cl)c(Cl)c1Cl", "outcome": "inactive"}
{"smiles": "C=COC(C)=O", "outcome": "inactive"}
{"smiles": "CC(C)(Cl)Cl", "outcome": "inactive"}
{"smiles": "COC(=O)Nc1cccc(OC(=O)Nc2cccc(C)c2)c1", "outcome": "inactive"}
{"smiles": "C=CCCl", "outcome": "inactive"}
{"smiles": "CC(C)(Cl)[N+](=O)[O-]", "outcome": "inactive"}
{"smiles": "CNC(=O)O/N=C/C(C)(C)S(C)=O", "note": "(stereo not given)", "outcome": "inactive"}
{"smiles": "CCC/C=N/O", "outcome": "inactive"}
{"smiles": "Nc1ccc(-c2ccc(N)cc2)cc1", "outcome": "inactive"}
{"smiles": "Cc1cc(-c2cc(C)c(N)c(C)c2)cc(C)c1N", "outcome": "inactive"}
{"smiles": "NC1CCC(CC2CCC(N)CC2)CC1", "note": "(stereo not given)", "outcome": "inactive"}
{"smiles": "CCCCC(CC)COC(=O)c1ccc(C(=O)OCC(CC)CCCC)c(C(=O)OCC(CC)CCCC)c1", "note": "(stereo not given)", "outcome": "inactive"}
{"smiles": "O=[N+]([O-])c1ccccc1CCl", "outcome": "inactive"}
{"smiles": "CC(C)OS(C)(=O)=O", "outcome": "inactive"}
{"smiles": "Cc1cccc(N)c1C", "outcome": "inactive"}
{"smiles": "CCC[N+](=O)[O-]", "outcome": "inactive"}
